The list is not random: actives were taken first. Their share in the collection is about 9%.
12-LOX inh: inhibitors of human 12S-lipoxygenase ALOX12; purified 12hLO, xylenol orange hydroperoxide absorbance; Potency, µM (top dose mostly 108 µM), without a hit: at the highest dose activity change, negative = inhibition, usual class: inhibitors; 580,000 tested, 1.1% active; AID 1671190; further: on the % scale 0 is the no-effect control and ±100 the full control effect
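Purified human 12hLO (150 nM final) in 25 mM Hepes, 0.01% Triton X-100, pH 7.0 was preincubated 15 min at room temperature with compound. Then 40 uM arachidonic acid was added, 30 min. Hydroperoxide was read by Fe-XO absorbance ratio 573/405 nm.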
PLK1 PBD block: PLK1 (human) polo-box domain binding inhibition. Plk1 PBD binding of FITC phosphopeptide, fluorescence polarization. Potency, µM, without a hit: max response, negative = inhibition, hits mostly inhibitors. 360,000 tested, 2.8% active; further: series mostly up to about 57 µM; on the % scale 0 is the no-effect control and ±100 the full control effect; nearly all actives have a fitted effect of over 65% in size
Target sequence (P53350 whole entry, looked up, the tested form may be a part): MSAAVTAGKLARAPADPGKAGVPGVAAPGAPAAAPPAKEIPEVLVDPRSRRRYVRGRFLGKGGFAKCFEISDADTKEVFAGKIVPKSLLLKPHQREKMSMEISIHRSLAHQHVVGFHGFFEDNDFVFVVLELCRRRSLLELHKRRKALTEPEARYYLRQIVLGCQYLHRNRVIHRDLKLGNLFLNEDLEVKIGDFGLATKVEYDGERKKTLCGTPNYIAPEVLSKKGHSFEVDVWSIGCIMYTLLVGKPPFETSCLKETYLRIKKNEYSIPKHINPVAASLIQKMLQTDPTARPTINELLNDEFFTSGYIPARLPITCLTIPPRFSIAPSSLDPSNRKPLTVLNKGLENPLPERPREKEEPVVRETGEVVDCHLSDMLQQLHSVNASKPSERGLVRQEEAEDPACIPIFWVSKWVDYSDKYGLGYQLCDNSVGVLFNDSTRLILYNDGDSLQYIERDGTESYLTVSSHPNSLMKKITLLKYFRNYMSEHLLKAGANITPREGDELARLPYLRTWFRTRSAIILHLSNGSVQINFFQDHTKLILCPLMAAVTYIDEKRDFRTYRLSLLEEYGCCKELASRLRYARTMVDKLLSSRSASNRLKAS
G9a block: inhibitors of human histone lysine methyltransferase G9a | Q96KQ7 | G9a H3K9 monomethylation, AlphaScreen, 2 h | Potency, µM (doses to about 102 µM), without a hit: at the highest dose activity, negative = inhibition, hits mostly inhibitors | 350,000 tested, 8.8% active | AID 504332; further: on the % scale 0 is the no-effect control and ±100 the full control effect; nearly all actives have a fitted effect of over 75% in size
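Compounds were preincubated with 20 nM G9a for 15 min, after which biotinylated H3K9 peptide (500 nM) and SAM (20 uM) started a 2 h room-temperature reaction. Monomethylated product was quantified by antibody-based AlphaScreen chemiluminescence.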
BAZ2B block: blocks human BAZ2B. 360,000 tested, 4.4% active. AID 504333. AlphaScreen BAZ2B-H3K14Ac peptide displacement. Potency, µM (highest dose often 114 µM), for inactives: at the highest dose activity change, negative = inhibition, most hits filed as inhibitors. Q9UIF8; further: on the % scale 0 is the no-effect control and ±100 the full control effect; nearly all actives have a fitted effect of over 60% in size
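Protein-peptide AlphaScreen: BAZ2B 50 nM, b-H3K14Ac 50 nM, 1x PBS pH 7.4 + 0.01% Tween-20. Preincubation 30 min RT; cpd 30 min RT (top 110 uM); beads 20 min RT, light-protected.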
JMJD2A Tudor: inhibitors of human JMJD2A Tudor domain | AlphaScreen JMJD2A-Tudor / H3K4me3 peptide binding | Potency, µM (top dose mostly 114 µM), for the others: at the top dose activity change, negative = inhibition, actives largely listed as inhibitors | 390,000 tested, 4.4% active | AID 504339; further: on the % scale 0 is the no-effect control and ±100 the full control effect; nearly all actives have a fitted effect of over 50% in size
HP1b chromo inh: blocks HP1-beta chromodomain binding to methylated histone tails. Potency, µM (highest dose often 114 µM), inactives show at the highest dose activity change, negative = inhibition, actives largely listed as inhibitors. P83916. AlphaScreen HP1-beta / biotin-H3K9me3 peptide binding. 390,000 tested, 0.56% active; further: nearly all actives have a fitted effect of over 70% in size
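HP1-beta protein (50 nM final) preincubated 30 min at room temperature with biotinylated H3(1-18)K9me3 peptide (50 nM) in PBS pH 7.4, 0.01% Tween-20, then compound added for 30 min. AlphaScreen streptavidin donor/nickel chelate acceptor beads (10 ug/mL final), 30 min dark, luminescence read.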
Numbers without * were called inactive; u = inconclusive; x = no result given; [ ] = another dose, or the depositor's remark. The call rests on the fitted dose curve; in most records, active means well fitted curve in the direction sought with a large enough effect; inconclusive means small, poorly fitted or top-dose-only effect, or another doubt; inactive means no such curve, though single readings can be large; an effect the other way counts as inactive or inconclusive. Potency means the concentration at half of the fitted maximal effect.

SMILES	12-LOX inh	PLK1 PBD block	G9a block	BAZ2B block	JMJD2A Tudor	HP1b chromo inh
COc1cc(CNC(C)(C)C)ccc1OCC(=O)NC(C)(C)C	7.0%	-13.8%	-3.0%	-10.0%	2.5%	27.2%
Cc1ccc(-c2cn3cccnc3n2)cc1	2.1%	-3.6%	8.5%[59 µM]	9.1%	-10.7%	9.5%
COc1ccc(-c2cnc(C)o2)cc1S(=O)(=O)Nc1ccc(C)c(N(C)C)c1	-16.9%	x	u	50.1µM*	u	23.2%
COc1ccc(OCCNc2cc(N3CCOCC3)ccc2[N+](=O)[O-])cc1	0.0%	-27.4%	u	u	79.4µM*	-20.7%
CCC(=O)c1ccccc1OCCCN1CCC(Cc2ccccc2)CC1	6.31µM*	3.5%	39.8µM*	-34.3%	35.5µM*	u
O=S(=O)(/N=C(/Sc1ccccc1)c1ccccc1)c1ccccc1	-14.2%	1.89µM*	-20.9%	23.1%	-14.6%	102.2%
Cc1nc2cc(C(=O)O)ccc2n1-c1ccccc1	-8.6%	-19.7%	u	4.8%	-9.2%	42.7%
O=C(COc1ccccc1Cl)N(Cc1cccc(F)c1)C1CCS(=O)(=O)C1 (stereo not given)	-9.0%	x	-0.3%[59 µM]	-1.9%	-16.3%	6.7%
O=C(NNS(=O)(=O)c1ccccc1[N+](=O)[O-])c1ccc(F)cc1	-16.3%	-3.3%	x	-2.7%	-30.7%	42.7%
CCOc1ccc(Nc2nc(-c3sc(N)nc3C)cs2)cc1	4.6%	-22.7%	35.5µM*	44.7µM*	50.1µM*	u
Cc1nn(Cc2ccccc2)c(C)c1NC(=O)CCCn1nc(C)c([N+](=O)[O-])c1C	-7.4%	-0.7%	-46.4%[59 µM]	-4.3%	-15.0%	33.9%
Brc1cc2c(cc1Br)OCCOCCOCCOCCO2	2.1%	4.23µM*	23.9%	-23.6%	8.91µM*	-21.7%
Cc1cc(CNC(=O)COc2ccc(F)cc2)c2ccccc2n1	8.0%	-15.9%	16.0%[12.7 µM]	-16.7%	-4.4%	14.6%
O=C(Cc1ccc([N+](=O)[O-])cc1)N/N=C/c1cccs1	-16.3%	-7.4%	133.9%	8.1%	-14.4%	41.3%
CCOC(=O)C1CCCCN1Cc1cccc(F)c1 (stereo not given)	u	-0.5%	3.55µM*	50.1µM*	22.4µM*	u
N#CCc1ccc(C(=O)c2ccccc2F)s1	-20.4%	1.2%	u	50.1µM*	-11.9%	15.4%
Nc1nnc(-c2ccc(F)cc2)s1	10.9%	-9.6%	-2.1%[0.501 µM]	-7.7%	-5.6%	13.0%
Cc1noc(C)c1COc1ccc(C(=O)NCC2CCCO2)cc1 (stereo not given)	5.9%	-6.8%	5.8%[59 µM]	1.0%	-2.9%	58.3%
CN1CCN(C(=S)Nc2ccc(Cl)cc2)CC1	1.0%	-9.5%	-41.8%	-10.5%	8.9%	35.6%
COc1ccc(/C=N/N2CCN(C)CC2)c(OC)c1OC	5.9%	0.4%	-36.8%	-2.4%	-1.0%	26.1%
CCc1nnc2n1N=C(c1ccc([N+](=O)[O-])cc1)CS2	25.1%	-3.9%	35.5µM*	-5.1%	-4.7%	36.8%
COc1ccc(CCNC(=O)C(=O)NCc2ccccn2)cc1	14.5%	1.7%	50.1µM*	-24.9%	-11.6%	14.5%
CN1CCN(c2ccc(NC(=O)c3ccc4c(c3)OCCO4)cc2)CC1	-7.7%	-9.7%	44.7µM*	-15.6%	-17.8%	5.8%
O=C(CSc1nnnn1-c1ccc(O)cc1)Nc1ccc(N2CCOCC2)c(Cl)c1	8.6%	-0.1%	-43.8%	u	-13.1%	5.0%
COc1cc(/C=C2\C(=O)N(c3ccc(NC(C)=O)cc3)N=C2c2ccccc2)ccc1O	u	23.8µM*	44.7µM*	35.5µM*	39.8µM*	u
COc1ccc(/C=C2\SC(=O)N(CC(=O)NCCCn3ccnc3)C2=O)cc1	-1.7%	-10.0%	x	u	-33.8%	30.3%
O=C(CSCc1ccco1)N1CCc2ccccc21	x	-16.2%	70.8µM*	-26.8%	-23.8%	18.5%
Cc1ccc(NC(=O)c2ccc(F)cc2F)cc1	-1.4%	4.8%	x	x	-0.7%	32.9%

Screening results from PubChem.
